{"source": "PubChem BioAssay (NCATS)", "note": "Records with an inconclusive call do not appear. Values without a mark were called inactive. Active and inactive are the calls of the source. The call rests on the fitted dose curve; in most records, active means well fitted inhibition curve with a large enough effect; inconclusive means small, poorly fitted or top-dose-only effect; inactive means flat fitted curve, though single readings scatter. On the % scale 0 is the no-effect control and ±100 the full control effect.", "data": [{"molecular_target": "Phospholipid hydroperoxide glutathione peroxidase GPX4 (Homo sapiens) (UniProt P36969)", "sequence (P36969 whole entry, looked up)": "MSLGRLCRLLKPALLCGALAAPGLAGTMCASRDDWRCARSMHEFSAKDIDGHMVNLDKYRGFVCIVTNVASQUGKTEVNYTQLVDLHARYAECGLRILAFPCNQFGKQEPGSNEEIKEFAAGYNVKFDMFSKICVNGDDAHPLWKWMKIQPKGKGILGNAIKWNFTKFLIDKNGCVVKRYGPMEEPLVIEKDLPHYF", "test": "Primary qHTS Assay for Inhibitors of Recombinant Selenoprotein Glutathione Peroxidase 4 (GPX4) (AID 1845192); further: nearly all actives have a fitted effect of over 65% in size", "details": "recombinant GPX4, GR-coupled NADPH fluorescence, 15 min; series mostly up to 50 µM; activity change, negative = inhibition: at the top concentration", "description": "Assay Provider: Elias S.J. Arner MD PhD.\nDepartment of Medical Biochemistry and Biophysics\nKarolinska Institutet, Solna, Stockholm, Sweden\nSelenoprotein glutathione peroxidases (GPX), like the ubiquitously expressed GPX1 and the ferroptosis modulator GPX4, enact their antioxidant activities by reducing hydroperoxides using glutathione. […] GPX1 and GPX4 inhibitors have thus shown promise as anti-cancer agents. Existing inhibitors are often promiscuous, or modulate GPX activity only indirectly, so novel direct inhibitors identified through screening against GPX1 and GPX4 could be valuable. Here, we developed optimized glutathione reductase (GR)-coupled GPX assays for the biochemical high-throughput screen (HTS) of almost 12,000 compounds with known mechanisms of action. Initial hits were triaged using a GR counter-screen, assessed for isoform specificity using a separate GPX2 assay, and were assessed for general selenocysteine-targeting activity using a thioredoxin reductase (TXNRD1) assay. With this suite of assays, we identified novel GPX1/GPX2- and GPX4-specific inhibitors and can here present a validated pipeline for future discovery research for selenoprotein-targeting agents.\nSEQUENCE No. (e.g., 1, 2, 3, etc.); […] (e.g., Cells, Incubation, Reagent, etc.); VALUE; DESCRIPTION.\n1; Reagent 1; 3 uL; 333.33 nM GPx4 enzyme or no enzyme control in 1536-well, black, solid Greiner assay plate.\n2; Compound; 25 nL; Kalypsis pin tool (Wako USA) equipped with a 1536-well pin head.\n3; Incubation; 30 min; room temperature.\n4; Reagent 2; 1 uL; 500 nM GR, 5 mM GSH, 2.5 mM NADPH solution\n5; Reagent 3; 1 uL; 2.5 mM CHP in 50% EtOH.\n6; Detection; Fluorescence; ViewLux microplate reader, excitation 340 nm and emission 450 nm.\n7; Incubation; 15 min; room temperature.\n8; Detection; Fluorescence; ViewLux microplate reader, excitation 340 nm and emission 450 nm.\nNOTES (numbers refer to Sequence numbers above)\n1. 3 µL of 333.33 nM GPX4 and 0.016% BSA in assay buffer (50 mM Tris-HCl, 2 mM EDTA (pH 7.5), 150 mM NaCl) was added to columns 3-48 of 1536-well plates using a BioRAPTR Flying Reagent Dispenser (Let's Go Robotics (LGR), Carlsbad, CA). A no-enzyme control (0.01% BSA in TES assay buffer) was added to columns 1-2.\n2. 25 nL, library and DMSO controls were added to each well with a pin tool (Kalypsys).\n3. The assay plates were incubated for 30 minutes at room temperature.\n4. 1 µL of master mix (500 nM glutathione reductase (GR), 5 mM reduced glutathione (GSH), 2.5 mM NADPH in assay buffer) was added.\n5. 1 µL of cumene hydroperoxide (CHP) ([2.5 mM] in 50% EtOH) was then added within 5 minutes to initiate the reaction. Final concentrations were: 200 nM GPX4, 1 mM GSH, 0.5 mM CHP, 0.5 mM NADPH, 100 nM GR, 0.01% BSA.\n6. Initial fluorescence readout (t=0) at 340/450 nm was measured using a ViewLux multimodal detector (PerkinElmer, Waltham, MA).\n8. Endpoint fluorescence readout (t=15) at 340/450 nm was measured 15 min after room temperature incubation.", "units": {"activity change, negative = inhibition": "%"}, "values": [{"smiles": "C[N+](C)(C)CCCCCCCCCC[N+](C)(C)C", "outcome": "inactive"}, {"smiles": "CC(=O)[C@]1(O)Cc2c(O)c3c(c(O)c2[C@@H](O[C@H]2C[C@H](N)[C@H](O)[C@H](C)O2)C1)C(=O)c1ccccc1C3=O", "outcome": "inactive"}, {"smiles": "COc1ccc(CN(CCN(C)C)c2ccccn2)cc1", "outcome": "inactive"}, {"smiles": "CC1=NS(=O)(=O)c2cc(Cl)ccc2N1", "outcome": "inactive"}, {"smiles": "CCN1CCc2nc(N)oc2CC1", "activity change, negative = inhibition": -18.6}, {"smiles": "CCc1c(C)[nH]c2c1C(=O)C(CN1CCOCC1)CC2", "note": "(stereo not given)", "outcome": "inactive"}, {"smiles": "CCO/C([O-])=N/c1c[n+](N2CCOCC2)no1", "outcome": "inactive"}, {"smiles": "CCCCNc1c(C(=O)OCC)c(C)nc2c1cnn2CC", "activity change, negative = inhibition": -8.62}, {"smiles": "CSc1ccc(C(=O)c2[nH]c(=O)[nH]c2C)cc1", "outcome": "inactive"}, {"smiles": "CN1CCN(CC(=O)N2c3ccccc3C(=O)Nc3cccnc32)CC1", "outcome": "inactive [at 4.52 µM]"}, {"smiles": "CC(=O)Nc1nnc(S(N)(=O)=O)s1", "outcome": "inactive"}, {"smiles": "O=C(O)CN(CCN(CC(=O)O)CC(=O)O)CCN(CC(=O)O)CC(=O)O", "outcome": "inactive"}, {"smiles": "Cc1nnc(SCC2=C(C(=O)O)N3C(=O)[C@@H](NC(=O)Cn4cnnn4)[C@H]3SC2)s1", "outcome": "inactive"}, {"smiles": "Nc1c2c(nc3ccccc13)CCCC2O", "note": "(stereo not given)", "activity change, negative = inhibition": -15.3}, {"smiles": "Nc1ncn([C@@H]2O[C@H](CO)[C@@H](O)[C@H]2O)c(=O)n1", "outcome": "inactive"}, {"smiles": "Cc1nc2ccccn2c(=O)c1CCN1CCC(C(=O)c2ccc(F)cc2)CC1", "outcome": "inactive"}, {"smiles": "CCCC(C(=O)OCCN(CC)CC)(c1ccccc1)c1ccccc1", "activity change, negative = inhibition": -9.72}, {"smiles": "Fc1ccc(C(c2ccc(F)cc2)N2CCN(C/C=C/c3ccccc3)CC2)cc1", "outcome": "inactive"}, {"smiles": "C#CCN(C)CCCOc1ccc(Cl)cc1Cl", "activity change, negative = inhibition": -6.66}, {"smiles": "O=c1[nH]c(=O)n([C@H]2C[C@H](O)[C@@H](CO)O2)cc1Br", "outcome": "inactive"}, {"smiles": "CCCCNC(=O)NS(=O)(=O)c1ccc(C)cc1", "outcome": "inactive"}, {"smiles": "CCOC(=O)C1=C(C)NC(C)=C(C(=O)OC)C1c1cccc([N+](=O)[O-])c1", "note": "(stereo not given)", "outcome": "inactive"}, {"smiles": "O=C(CCCN1CCC(O)(c2cccc(C(F)(F)F)c2)CC1)c1ccc(F)cc1", "outcome": "inactive"}, {"smiles": "CC1=C(C)C(=O)C(CCCCC#CCCCC#CCO)=C(C)C1=O", "activity change, negative = inhibition": -18.5}, {"smiles": "COc1ccc2c(c1OC)C(=O)O[C@@H]2[C@H]1c2c(cc3c(c2OC)OCO3)CCN1C", "outcome": "inactive"}, {"smiles": "c1cnc(N2CCN(Cc3ccc4c(c3)OCO4)CC2)nc1", "activity change, negative = inhibition": -3.9}, {"smiles": "CN(C)CCCN1c2ccccc2Sc2ccccc21", "outcome": "inactive"}, {"smiles": "N[C@@H](COP(=O)(O)O)C(=O)O", "activity change, negative = inhibition": -7.85}, {"smiles": "C=CCc1ccccc1OCC(O)CNC(C)C", "note": "(stereo not given)", "outcome": "inactive"}, {"smiles": "CN(C)C/C=C(/c1ccc(Br)cc1)c1cccnc1", "outcome": "inactive"}, {"smiles": "O=C1NCN(c2ccccc2)C12CCN(CCCC(c1ccc(F)cc1)c1ccc(F)cc1)CC2", "activity change, negative = inhibition": -1.03}, {"smiles": "CCC(=O)c1ccc2c(c1)N(CCCN(C)C)c1ccccc1S2", "outcome": "inactive"}, {"smiles": "CC(N=C(NC#N)Nc1ccncc1)C(C)(C)C", "note": "(stereo not given)", "outcome": "inactive"}, {"smiles": "CCCCOCCOCCOCc1cc2c(cc1CCC)OCO2", "activity change, negative = inhibition": -3.37}, {"smiles": "CN(C)CC/C=C1\\c2ccccc2COc2ccccc21", "outcome": "inactive"}, {"smiles": "CNCCCN1c2ccccc2CCc2ccccc21", "outcome": "inactive"}, {"smiles": "CN(C(=O)CCCOc1ccc2[nH]c(=O)ccc2c1)C1CCCCC1", "outcome": "inactive"}, {"smiles": "c1ccc2c(c1)CCCC2C1=NCCN1", "note": "(stereo not given)", "outcome": "inactive"}, {"smiles": "CC(C)(Oc1ccc(CCNC(=O)c2ccc(Cl)cc2)cc1)C(=O)O", "outcome": "inactive"}, {"smiles": "CCN(CC)CCOCCOC(=O)C1(c2ccccc2)CCCC1", "outcome": "inactive"}]}]}
